Screening results: PubChem BioAssay, National Center for Advancing Translational Sciences (NCATS)
Rows were chosen to be rich in hits. Some 3.3% of all compounds tested hit in one or more screens of this group.
TSHR ag: agonists of human thyroid stimulating hormone receptor; 0.48% of 73,000 active; Potency, µM (doses to about 57.1 µM), without a hit: top-dose activation, most hits filed as activators; AID 926; P16473; HEK293-CNG-TSHR cells (CNG channel as cAMP sensor), membrane potential dye, cAMP; active = well fitted activation curve with a large enough effect in the main read-out, with a control signal flat, not every such curve was filed as active; inconclusive = small, poorly fitted or top-dose-only effect, or a change in a side signal; inactive = no such curve, though single readings can be large or run the other way; % of control where 0% means no effect;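 also: the control signal comes from parental cells without the receptor; potency is read from the fitted curve at half-maximal effect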
Target sequence (P16473 whole entry, looked up): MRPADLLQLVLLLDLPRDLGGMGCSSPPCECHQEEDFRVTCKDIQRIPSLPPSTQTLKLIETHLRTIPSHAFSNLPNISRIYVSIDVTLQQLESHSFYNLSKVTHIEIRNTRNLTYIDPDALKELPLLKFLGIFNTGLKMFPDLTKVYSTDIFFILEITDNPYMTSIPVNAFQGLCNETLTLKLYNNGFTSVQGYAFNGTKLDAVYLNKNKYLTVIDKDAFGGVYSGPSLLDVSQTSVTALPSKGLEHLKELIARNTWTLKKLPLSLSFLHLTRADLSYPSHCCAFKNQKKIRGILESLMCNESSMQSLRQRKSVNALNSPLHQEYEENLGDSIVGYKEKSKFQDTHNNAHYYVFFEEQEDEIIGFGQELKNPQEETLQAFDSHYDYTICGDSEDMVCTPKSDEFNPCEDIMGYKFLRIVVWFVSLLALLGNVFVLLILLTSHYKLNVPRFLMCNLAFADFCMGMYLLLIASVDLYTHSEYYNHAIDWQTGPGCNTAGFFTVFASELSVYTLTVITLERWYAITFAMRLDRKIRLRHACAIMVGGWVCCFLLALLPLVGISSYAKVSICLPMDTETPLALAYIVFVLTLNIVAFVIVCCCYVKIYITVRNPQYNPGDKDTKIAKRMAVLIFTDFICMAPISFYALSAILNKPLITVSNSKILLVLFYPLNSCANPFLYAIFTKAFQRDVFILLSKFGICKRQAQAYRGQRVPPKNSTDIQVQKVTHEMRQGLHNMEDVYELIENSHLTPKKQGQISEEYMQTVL
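cAMP rise detected as CNG-channel membrane depolarization by fluorescent dye (emission 590 nm), 30 min after compound, following 60 min dye loading containing 100 uM RO 20-1724 at room temperature. Cells: TSHR/CNG HEK 293, with parental CNG HEK 293 as control.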
TsaE inh: displaces an ADP probe from E. coli YjeE (TsaE). P0AF67. purified YjeE enzyme, qHTS inhibition assay. Potency, µM. 0.05% of 71,000 active. AID 605
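Purified YjeE (10 uM) with BODIPY Texas Red-labeled ADP probe (2 uM); compounds pin-transferred, 15 min at room temperature. Binding inhibition read as decreased fluorescence polarization; ADP titration as control.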
BRCT PPI red: inhibitors of human BRCA1 BRCT-phosphoprotein interaction (red fluorophore); BRCT-phosphopeptide binding, red fluorescence polarization; Potency, µM (top dose mostly 76.9 µM), without a hit: at the top dose activity change, negative = inhibition, most hits filed as inhibitors; 0.03% of 75,000 active; also: % is scaled to controls: 0 for no effect and ±100 for the full control effect
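Rhodamine-labelled pBACH1 10-mer (100 nM) bound to BRCT domain (100 nM) at pH 7.3; compounds incubated 12 min room temperature, polarization read. Free peptide defines full inhibition; unlabelled decapeptide titrated as control.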
BRCT inh green: inhibitors of human BRCA1 BRCT-phosphoprotein interaction (green fluorophore); P38398; BRCA1 BRCT-phosphopeptide binding, green fluorescence polarization; Potency, µM (doses to about 76.9 µM), inactives show at the top dose activity change, negative = inhibition, actives largely listed as inhibitors; 0.05% of 75,000 active; AID 875;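 also: potency is read from the fitted curve at half-maximal effect; plate controls were peptide without protein for full effect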
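Compounds were incubated for 12 min at room temperature with a complex of 100 nM fluorescein-tagged pBACH1 decapeptide and 250 nM His-tagged BRCT protein. Buffer was phosphate pH 7.3 with EDTA, DTT and Tween 20. Disruption of binding lowers the polarization signal.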
Hsp90 Hop PPI: changes Hsp90-Hop TPR2A binding signal, up or down. AlphaScreen TPR2A-His6 binding biotin-Hsp90 C-terminal peptide. 0.44% of 71,000 active. Potency, µM (highest dose often 57 µM), for inactives: at the top dose activity change, negative = inhibition; active = well fitted curve in either direction with a large enough effect; inconclusive = small, poorly fitted or top-dose-only effect, or another doubt; also: potency is read from the fitted curve at half-maximal effect; % is scaled to controls: 0 for no effect and ±100 for the full control effect
HEK293 cAMP ctrl: counter-screen for TSHR agonists: cAMP increase in parental HEK293 | Potency, µM (doses to about 57.1 µM), for the others: top-dose activation, actives largely listed as activators | parental HEK293 CNG cAMP sensor, membrane potential fluorescence | 2.5% of 73,000 active; also: potency is read from the fitted curve at half-maximal effect; % of control where 0% means no effect; nearly all actives have a fitted effect of over 55% in size
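Parental HEK 293 cells stably expressing a cAMP-gated CNG channel were loaded with membrane potential dye containing 100 uM RO 20-1724 for 60 min. Compound added for 30 min; depolarization read as fluorescence intensity at 590 nm.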
Numbers without * were called inactive; i = inactive; u = inconclusive; x = not tested or not shown; [ ] = dose if it differs, or a comment. Unless noted, calls follow the shape of the dose curve; as a rule, active = well fitted curve in the direction sought with a large enough effect; inconclusive = small, poorly fitted or top-dose-only effect, or another doubt; inactive = no such curve, though single readings can be large; an effect the other way counts as inactive or inconclusive.

SMILES	TSHR ag	TsaE inh	BRCT PPI red	BRCT inh green	Hsp90 Hop PPI	HEK293 cAMP ctrl
O=C1c2ccccc2C(Nc2ccc3c(c2)OCCO3)N1c1ccccn1 (configuration not stated)	19%	i	0%	-3%	-3%[2.3 µM]	26%
COc1cccc(-c2ccc3ncnc(N(C)Cc4ccco4)c3c2)c1	u	i	0%	-3%	-20%	16µM*
CCOc1ccccc1CN(CCc1ccc2c(c1)OCO2)Cc1ccccn1	u	i	0%	-2%	1%	16µM*
CC(=O)/C(=C\c1ccccc1)CC(=O)O	x	x	1%	-3%	x	x
COC(=O)[C@@]1(Cc2ccc(F)cc2)[C@H]2c3cc(C(=O)N(C)C)n(Cc4cccc5ccccc45)c3C[C@H]2CN1C(=O)c1ccccc1	u	i	1%	-1%	-23%	16µM*
O=C(NCc1ccccc1)c1ccc(Cc2nc3ccccc3[nH]2)cc1	-6%	x	2%	-2%	x	5%
CCCCn1nnc(NC(=O)c2sc3cc(Cl)ccc3c2Cl)n1	u	i	0%	0%	0%	25µM*
CCOC(=O)c1nnn(-c2nonc2N)c1COc1ccccc1	u	i	-3%	1%	-1%	13µM*
O=c1n(Cc2ccccc2Cl)c2sc3c(c2c2ncnn12)CCCC3	20µM*	i	-2%	-4%	-3%	28%
CNc1ncncc1-c1ccccc1C(F)(F)F	0%	i	1%	-3%	-6%	7%
CCCCNc1nc(C)nc2c1nc(-c1ccccc1)n2CCN1CCCCC1	u	i	0%	0%	-7%	13µM*
CC(C)C[C@@H](CC(=O)N[C@H](CC(=O)N[C@@H]1CCCC[C@H]1C(=O)N[C@H](CC(=O)N[C@@H](CCC(=O)O)CC(=O)O)CC(C)C)C(C)C)NC(=O)[C@@H]1CNCC[C@H]1N	6%	i	x	x	-8%	11%
CCOC(=O)c1cccc(NC(=O)CSc2nnc(C3CCCCC3)n2CC)c1	u	i	-2%	1%	-3%	25µM*
c1ccc2sc(N3CCN(Cc4nnnn4CC4CCCO4)CC3)nc2c1 (configuration not stated)	u	i	-2%	-2%	-1%	25µM*
CC(Sc1ncc(C#N)c(N)n1)C(=O)Nc1ccccc1 (configuration not stated)	u	i	-1%	0%	-4%	32µM*
COc1cccc(-c2cc(C(F)(F)F)n3ncc(C(=O)NCC4CCCO4)c3n2)c1 (configuration not stated)	u	i	1%	-2%	-4%	u
C[C@@]12CC[C@H]3[C@H](CC=C4C[C@@H](O)CC[C@@]43C)[C@@H]1CC[C@@H]2N(CCO)CCO	0%[11.4 µM]	i	1%[15.4 µM]	0%[15.4 µM]	-1%[11 µM]	-12%[11.4 µM]
CNc1oc(Cc2cccc3ccccc23)nc1C#N	-8%	i	1%	1%	-11%	1%
O=C(Nc1ccc(N2CCOCC2)cc1)NC1CCCCC1	17%	x	2%	2%	x	-11%
CC1=C(C(=O)Nc2ccccc2)C(c2ccc3c(c2)OCO3)C2=C(CCCC2=O)N1 (configuration not stated)	u	i	-1%	-3%	0%	16µM*
Cc1ccc(C(=O)N2CCCC(c3nc4c(nnn4Cc4ccccc4)c(=O)[nH]3)C2)cc1 (configuration not stated)	u	i	-3%	15%	-7%	25µM*
O=C(Oc1cccc2cccnc12)c1ccc(Br)o1	2%	i	-2%	0%	25µM*	5%
CN1C[C@H](C(=O)N[C@]2(C)O[C@@]3(O)[C@H]4CCCN4C(=O)[C@@H](Cc4ccccc4)N3C2=O)C[C@H]2c3cccc4[nH]cc(c34)C[C@@H]21	-10%	i	x	x	-4%	-5%
Cc1ccc(-c2csc3ncn(/N=C/N(C)C)c(=O)c23)o1	1%	i	-1%	-1%	-3%	2%
Nc1nc(SCC(=O)c2ccc(Br)cc2)c2[nH]cnc2n1	5%[11.4 µM]	i	2%[15.4 µM]	0%[15.4 µM]	-2%[11 µM]	-3%[11.4 µM]
SMILES	TSHR ag	TsaE inh	BRCT PPI red	BRCT inh green	Hsp90 Hop PPI	HEK293 cAMP ctrl
O=C(Nc1cccc2c1CCCC2)c1ccc(Br)o1	u	i	-3%	-1%	-2%	25µM*
Brc1ccc(CSc2nnc(-c3cnccn3)n2Cc2ccco2)cc1	u	i	-3%	-2%	-2%	20µM*
O=C1[C@H]2[C@H]3[C@H](O)[C@H](O)C/C(=N/OC[C@@H](O)COCc4ccco4)[C@H]3CC[C@@H]2C(=O)N1Cc1ccc2c(c1)OCO2	-1%[11.4 µM]	x	1%[15.4 µM]	1%[15.4 µM]	x	-4%[11.4 µM]
Cn1c(C(=O)N(Cc2ccccc2)Cc2cccs2)cc2sccc21	u	i	0%	0%	u	16µM*
C[C@@H](CCc1ccc(O)cc1)NCCc1ccc(O)c(O)c1	u	i	0%	-4%	u	u
c1ccc(-c2noc(CSc3nnnn3-c3ccccc3)n2)cc1	u	i	1%	-4%	u	u
O=C(Cn1c(=O)n2ncnc2c2c3c(sc21)CCCC3)c1ccccc1	u	i	-1%	0%	-6%	25µM*
O=[N+]([O-])c1ccc(S(=O)(=O)Cc2ccccc2)c2nonc12	-3%[11.4 µM]	i	-2%[15.4 µM]	2%[15.4 µM]	-15%[11 µM]	-8%[11.4 µM]
O=S(=O)(C[C@H](O)C(Cl)(Cl)Cl)NNc1ccccc1	4%[11.4 µM]	i	-4%[15.4 µM]	-8%[15.4 µM]	-5%[11 µM]	3%[11.4 µM]
COc1ccc(CNc2cc(-c3ccccc3C)ncn2)c(OC)c1	u	i	-1%	0%	7%	16µM*
COc1ccc(CCn2c(-c3ccco3)nc3nc4ccccc4nc32)cc1	1%	i	0%	4%	4%	-6%
COc1cccc(C2C(C)CCC3C(=O)N(C)C(C(C)C)C(=O)N32)c1 (configuration not stated)	6%[11.4 µM]	x	-1%[15.4 µM]	0%[15.4 µM]	x	-1%[11.4 µM]
CC(C)CC(c1nnnn1CC1CCCO1)N1CCN(C2CCCC2)CC1 (configuration not stated)	6%	i	0%	-1%	-2%	28%
CC(C)c1nc(-c2c(N)n(C)c(=O)n(C)c2=O)sc1C(=O)C(C)(C)C	u	i	1%	-2%	0%	16µM*
CC(C)=C1C2C=CC1C1C(=O)N(c3ccc4c(c3)OCO4)C(=O)C21 (configuration not stated)	2.5µM*	i	-2%	-2%	-6%[11 µM]	3%[11.4 µM]
COC(=O)[C@@]1(Cc2ccc(F)cc2)[C@H]2c3cc(C(=O)N(C)C)n(Cc4ccsc4Br)c3C[C@H]2CN1C(=O)c1ccccc1	u	i	-2%	0%	-10%	4µM*
CN(C)Cc1ccccc1-c1ccc2ncnc(NCc3cccs3)c2c1	12%	i	0%	-2%	-7%	14%
Cc1nc2cnc(Oc3ccccc3)nc2n(CCc2ccccc2)c1=O	u	i	0%	-1%	1%	1.6µM*
